Source: PubChem (National Center for Advancing Translational Sciences (NCATS))
An excerpt weighted towards active compounds, which were near 19% of everything screened.
IL1B secr inh: inflammasome signaling inhibition, IL-1 beta readout. THP-1 LPS/ATP IL-1B secretion, AlphaLISA, 16 h; active compounds read low. activity change, % at 57.5 µM. 360,000 compounds, 4.7% hits. AID 743279; in the data active = activity change below about -50%; inconclusive = mostly about -30% to -49%
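THP-1 cells pretreated 1 hr with compounds (up to 57.5 uM final), then stimulated with LPS (250 ng/mL final) plus ATP (1.25 mM final); secreted IL-1B measured by AlphaLISA after 16 hr, decreased signal indicating inhibition.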
HT1080NT lethal: kills 2HG-producing HT-1080-NT fibrosarcoma cells; HT-1080-NT fibrosarcoma viability, CellTiter-Glo ATP luminescence, 48 h; Potency, µM (series often up to 46.1 µM), hits mostly cytotoxic; 360,000 compounds, 1.6% hits; AID 686970;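 also: NT is the 2HG producing partner of a matched IDH1 knockdown line; nearly all actives have a fitted effect of over 55% in size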
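Compounds were tested in concentration-response format on HT-1080-NT cells for 48 hours at 37 degrees C. Cell viability came from CellTiter-Glo luminescence; curves were classified by r2, response magnitude and activity.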
HT1080 IDH1KD tx: kills HT-1080 cells with IDH1 knockdown | 360,000 compounds, 2% hits | HT-1080 IDH1 knockdown viability, ATP luminescence, 48 h | Potency, µM (highest dose often 46.1 µM), hits mostly cytotoxic
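Knockdown cells (IDH1KD HT-1080) received compounds 2 h after plating at 750 cells/well and were kept 48 h at 37 °C in 5% FBS RPMI. A CellTiter-Glo luminescence read gave % activity for curve fitting.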
TDP1 cell CPT: DT40-hTDP1 cell growth loss with CPT | Potency, µM (doses to about 46.2 µM), actives largely listed as inhibitors | AID 686979 | 420,000 compounds, 12% hits | chicken DT40 Tdp1-/-;hTDP1 cells + 20 nM CPT, ATP luminescence, 48 h; also: nearly all actives have a fitted effect of over 55% in size
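Chicken DT40 Tdp1-/- cells stably complemented with human TDP1 were seeded at 400 cells/well in medium containing 20 nM camptothecin, exposed to pin-transferred compounds, and grown at 37 °C for at least 48 hr. Viability was read as ATP luminescence.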
ELG1 DNA repair: blocks ELG1-dependent DNA repair in HEK293T cells | HEK293T ELG1-luciferase reporter, luminescence, 16 h; DNA damage induced by 5-fluorouridine | Potency, µM (series often up to 46.1 µM), actives largely listed as inhibitors | 330,000 compounds, 2.3% hits | AID 504467; also: nearly all actives have a fitted effect of over 55% in size
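Cells (2,000 per well) received 5-fluorouridine plus test compound or DMSO and were incubated 16 hr at 37 °C, 5% CO2. Luciferase activity was read by luminescence 30 min after ONE-Glo addition; signal suppression marked inhibition of damage-induced ELG1 function.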
DT40 TDP1 no CPT: qHTS for Inhibitors of human tyrosyl-DNA phosphodiesterase 1 (TDP1): qHTS in cells in absence of CPT. 420,000 compounds, 15% hits. Potency, µM (doses to about 46.2 µM), hits mostly inhibitors. DT40 Tdp1-/- hTDP1 cells, no CPT, ATP luminescence, 48 h; also: nearly all actives have a fitted effect of over 55% in size
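No-CPT arm: Tdp1-/-;hTDP1 DT40 cells (400/well) plus compounds, incubated ≥48 hr at 37 °C. Readout CellTiter-Glo luminescence.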
Numbers stand for hits; n = inactive; u = inconclusive; x = no result shown; [ ] = remark or other dose. Unless noted, calls follow the shape of the dose curve; as a rule, active = well fitted curve in the direction sought with a large enough effect; inconclusive = small, poorly fitted or top-dose-only effect, or another doubt; inactive = no such curve, though single readings can be large; an effect the other way counts as inactive or inconclusive.

SMILES	IL1B secr inh	HT1080NT lethal	HT1080 IDH1KD tx	TDP1 cell CPT	ELG1 DNA repair	DT40 TDP1 no CPT
Cc1ccc(CNC(=O)c2cc(S(=O)(=O)N3CCCCC3)cn2C)cc1	x	x	x	u	x	21µM
Cn1c(SCc2ccc(C(F)(F)F)cc2)nc2c([nH]c3ccccc32)c1=O	x	x	x	9.2µM	x	18µM
CC(C)C[C@H]1COCCS(=O)(=O)N1Cc1cccc(Cl)c1	n	n	n	14.6µM	x	u
CCCCCn1c(=O)[nH]c2cc(C(=O)N3CCN(c4cccc(C(F)(F)F)c4)CC3)ccc2c1=O	x	x	x	10µM	x	7.3µM
CCCCn1c(N)c(N(CC(C)C)C(=O)c2c(-c3ccccc3)noc2C)c(=O)[nH]c1=O	n	n	n	n	n	n
C=CCOc1c(Cl)cc(CNc2nccs2)cc1OC	n	n	n	n	n	n
Cc1ncsc1CCC(=O)N1CCCC(c2nc(-c3ccncc3)ncc2-c2ccccc2)C1 (stereo unspecified)	x	x	x	n[9.04 µM]	x	21µM
N#Cc1c(N)nc(SCC(=O)OCc2ccccc2)c(C#N)c1-c1ccco1	n	n	n	n	n	n
CN(C)c1ncc2ncc(=O)n(CCc3ccccc3)c2n1	x	x	x	21µM	x	26µM
C=CCn1c(=N)n(CC(=O)c2ccccc2)c2ccccc21	u	n	n	u	n	u
CCn1c(O)c(/C=N/N=C2CCCCC2)c2cc(C3=NNC(=O)CC3)ccc21	n	n	n	8.2µM	n	10µM
COc1ccc(Nc2nc(N)nc(CSc3nnc(C)s3)n2)cc1	n	n	n	n	u	n
O=C(Nc1ccc(F)cc1)C(CCc1ccccc1)N1CCN(c2cccc(C(F)(F)F)n2)CC1 (stereo unspecified)	n	u	u	18µM	x	u
CCOC(=O)c1cnc(SC)nc1Oc1cccc(NC(=O)c2ccc(Cl)cc2)c1	n	n	n	u	n	23µM
C=CCOC(=O)C1=C[C@@H](c2cn(C(C)=O)c3ccccc23)C[C@@H](OCc2ccc(CO)cc2)O1	n	n	n	u	x	u
COc1ccc(NC(=O)CSc2n[nH]c(CNc3cccc(C)c3)n2)cc1	n	n	u	n	n	n
Nc1ncnc2c1ncn2C1CCCC(CO)O1 (stereo unspecified)	n	n	n	n	x	n
COc1ccccc1/C=C/C1C(C(=O)OCC(C)C)=C(C)N=C2SCCC(=O)N21 (stereo unspecified)	-69	n	n	n	n	n
COc1cc(Cl)c(C)cc1NC(=O)CN1C(=O)C2CC=CCC2C1=O (stereo unspecified)	n	n	n	n	n	n
COc1ccc(CCNC(=O)CSc2ccc3nnc(CCNC(=O)c4ccccc4)n3n2)cc1OC	n	n	n	n	n	n
C1=Cc2ccccc2/C1=C\c1cc[cH-]c1.[Fe+2].c1cc[cH-]c1	x	x	x	11µM	x	u
CN(C)CCN(Cc1cc2cc3c(cc2nc1Cl)OCO3)C(=O)c1ccco1	n	n	n	n	n	u
CSCCC(NC(=O)COc1ccccc1)C(=O)N1CCN(c2ccccc2O)CC1 (stereo unspecified)	n	n	n	n	n	u
CC(=O)c1ccc(N2CCN(S(=O)(=O)c3ccc4c(c3)CC(=O)N4)CC2)cc1	n	n	n	n	n	n
CC(=O)NC(C)(c1ccccc1)c1nc(/C=C/c2ccccc2)cs1 (stereo unspecified)	n	n	n	u	x	16µM
Cc1c(NC(=O)/C(C#N)=C/c2ccc(-c3cccc(Cl)c3)o2)c(=O)n(-c2ccccc2)n1C	n	n	n	u	u	21µM
O=C(Nc1ccc(Cl)c(S(=O)(=O)Nc2ccccc2Cl)c1)c1cccs1	-93.1	u	u	n	n	u
CC(C)Cn1c([N+](=O)[O-])nc2c1c(=O)[nH]c(=O)n2C	-98	13µM	16µM	3.3µM	23µM	4.6µM
CCN(CC)S(=O)(=O)c1ccc(N/N=C/c2cccnc2)nc1	n	n	n	n	n	n
CCCCn1c(N2CCCC2)nc2c1c(=O)[nH]c(=O)n2C	n	n	n	n	n	n
